{"source": "PubChem BioAssay (EPA / NIEHS)", "note": "Inconclusive results are not listed. Active and inactive are the calls of the source. How the source made its calls: active means hit-call score of the fitted dose curve at least 0.9, where 1 is the maximum; inconclusive means response in the unintended direction; inactive means score below 0.9."}
{"biological_target": "PGR (gene 5241) (UniProt P06401)", "sequence (P06401 whole entry, looked up)": "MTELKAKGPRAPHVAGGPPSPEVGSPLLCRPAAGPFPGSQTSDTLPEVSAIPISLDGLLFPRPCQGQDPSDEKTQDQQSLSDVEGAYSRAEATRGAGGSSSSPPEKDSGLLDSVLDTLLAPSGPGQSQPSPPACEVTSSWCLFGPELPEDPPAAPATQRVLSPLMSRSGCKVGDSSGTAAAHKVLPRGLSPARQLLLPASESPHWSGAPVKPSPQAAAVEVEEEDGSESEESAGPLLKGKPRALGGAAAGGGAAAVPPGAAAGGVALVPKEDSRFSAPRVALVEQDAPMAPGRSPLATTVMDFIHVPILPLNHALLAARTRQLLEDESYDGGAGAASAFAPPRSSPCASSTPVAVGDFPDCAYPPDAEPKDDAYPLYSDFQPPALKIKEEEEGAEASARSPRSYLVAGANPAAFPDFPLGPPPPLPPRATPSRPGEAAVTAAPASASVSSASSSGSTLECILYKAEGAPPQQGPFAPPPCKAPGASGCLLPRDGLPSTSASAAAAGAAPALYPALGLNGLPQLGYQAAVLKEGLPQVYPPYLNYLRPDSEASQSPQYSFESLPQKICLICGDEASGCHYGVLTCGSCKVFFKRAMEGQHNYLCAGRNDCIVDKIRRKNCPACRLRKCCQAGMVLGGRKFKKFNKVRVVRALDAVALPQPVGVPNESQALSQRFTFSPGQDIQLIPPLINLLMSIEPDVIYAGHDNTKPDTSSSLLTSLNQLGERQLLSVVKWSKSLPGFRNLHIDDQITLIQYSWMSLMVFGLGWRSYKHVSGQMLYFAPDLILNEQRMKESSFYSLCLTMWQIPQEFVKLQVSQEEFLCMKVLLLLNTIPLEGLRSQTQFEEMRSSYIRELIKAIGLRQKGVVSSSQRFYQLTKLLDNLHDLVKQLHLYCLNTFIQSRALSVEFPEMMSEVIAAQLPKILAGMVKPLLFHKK", "test": "TOX21_PR_LUC_Followup_Antagonist: Tox21 HEK293 Progesterone Receptor (PR) Antagonism Luciferase Follow-Up Assay (AID 2283938);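 further: curve fitted upward as signal gain over DMSO baseline despite antagonist label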", "text": "TOX21_PR_LUC_Followup is a secondary assay for specificity for the TOX21_PR_BLA_Agonist assay. To differentiate true PR agonists from cytotoxic substances, this follow up assay is multiplexed with a cell viability assay.TOX21_PR_LUC_Followup_Antagonist is one of one assay component(s) measured or calculated from the TOX21_PR_LUC_Followup assay. It is designed to make measurements of luciferase induction, a form of inducible reporter, as detected with bioluminescence signals by CellTiter-Glo Luciferase-coupled ATP quantitation technologyData from the assay component TOX21_PR_LUC_Followup_Antagonist was analyzed into 1 assay endpoint. This assay endpoint, TOX21_PR_LUC_Followup_Antagonist, was analyzed in the positive analysis fitting direction relative to DMSO as the negative control and baseline of activity. Using a type of inducible reporter, gain-of-signal activity can be used to understand changes in the reporter gene as they relate to the gene NR3C3. Furthermore, this assay endpoint can be referred to as a primary readout, because the performed assay has only produced 1 assay endpoint. To generalize the intended target to other relatable targets, this assay endpoint is annotated to the nuclear receptor target family, where the subfamily is steroidal.\nQuality Control Precautions: Maintain cells below 85-90% confluence in culture medium. For assay purpose, the cells should be cultured in assay medium with 10% charcoal stripped FBS for 5 days with alternate day medium changed to fresh medium. Especially while in assay culture, the cells should not reach more than 85% confluence as they would become harder to detach if they reach over confluence.Assay Protocol: HEK293-PR-A-luc cells were dispensed at 3,000 cells/5 uL/well of culture medium into white wall/solid-bottom 1536-well plates using a Multidrop Combi (ThermoFisher Scientific, Waltham, MA) dispenser. After the assay plates were incubated at 37C and […] for 5 h, 23 nL of compounds dissolved in DMSO, positive controls or DMSO only was transferred to the assay plate by a Pintool station (Kalypsys, San Diego, CA). The plates were incubated at 37C and […] for 16 h. Then 4 uL of ONE-Glo reagent (Promega, Madison, WI) was added to each plate using a BioRAPTR Flying Reagent Dispenser (FRD) workstation (Beckman Coulter, Indianapolis, IN, USA) and luminescence was quantified on a ViewLux (PerkinElmer, Shelton, CT) plate reader after 30 min incubation at room temperature."}
{"smiles": "CCOP(=S)(OCC)Oc1ccc(Cl)cc1Cl", "outcome": "inactive"}
{"smiles": "Nc1ccc(-c2ccccc2)cc1", "outcome": "inactive"}
{"smiles": "OC(c1ccc(Cl)cc1)(c1ccc(Cl)cc1)c1cccnc1", "AC50": "62.2 µM (active)"}
{"smiles": "CC(C)CC(C)(c1ccc(O)cc1)c1ccc(O)cc1", "AC50": "12.2 µM (active)"}
{"smiles": "CCCSP(=S)(OCC)Oc1ccc(SC)cc1", "note": "(configuration not stated)", "outcome": "inactive"}
{"smiles": "CCCSP(=S)(OCC)Oc1ccc(Cl)cc1Cl", "note": "(configuration not stated)", "AC50": "24.3 µM (active)"}
{"smiles": "O=S(=O)(c1ccc(Cl)cc1)c1cc(Cl)c(Cl)cc1Cl", "AC50": "61 µM (active)"}
{"smiles": "O=S(=O)(Oc1ccc(Cl)cc1)c1ccc(Cl)cc1", "outcome": "inactive"}
{"smiles": "O=[N+]([O-])c1ccc(Nc2ccccc2)cc1", "AC50": "12.8 µM (active)"}
{"smiles": "CC(C)(C1CCC(O)CC1)C1CCC(O)CC1", "note": "(configuration not stated)", "outcome": "inactive"}
{"smiles": "CC(O)(CS(=O)(=O)c1ccc(F)cc1)C(=O)Nc1ccc(C#N)c(C(F)(F)F)c1", "note": "(configuration not stated)", "AC50": "6.97 µM (active)"}
{"smiles": "Cc1ccccc1OP(=O)(Oc1ccccc1C)Oc1ccccc1C", "outcome": "inactive"}
